Measured values reported in PubChem BioAssay AID1776 (NMMLSC, 2009).
Screen size: about 190,000 compounds; about 490 (0.26%) were called active. The sample holds actives, similar compounds and a random draw of the others, so the mix is not that of the screen. Values without a mark were called inactive. Cut-off read from the data, not from the text of the source: active = fluorescence above about 89; inactive = the rest.

Assay: green autofluorescence of compounds with GSH beads – biophysical, 488/530 nm, flow cytometry, artefact control, profiling panel (AID 1776);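 note: glutathione beads carrying GST-tagged Bcl family fusion proteins plus one bare bead set; values are compound well signal with DMSO vehicle wells as background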
Settings: compound fluorescence 488/530 nm, at 10 µM, stronger effect = higher value
For `Cc1ccc(Cl)cc1NC(=O)COC(=O)C1CCCCC1`, the fluorescence (KMESF) was 249 (active). In the case of `CN(c1ccccc1)c1ccc(/C=c2\s/c(=C(/C#N)C(=O)C(C)(C)C)n(Cc3ccco3)c2=O)cc1`, the fluorescence (KMESF) is reported as 145 (active). With `COc1ccccc1OCCC(=O)OCC(=O)NC(=O)NC(C)(C)C` the fluorescence (KMESF) was 260 (active). `C/C(=N\NC(=O)NC1CCCCC1)c1ccc(OC(F)F)cc1OC(F)F` showed a fluorescence (KMESF) of 14. Work on `CCNC(=O)c1ccc(OCC(=O)Nc2ccc(F)cc2)c(OC)c1` yielded a fluorescence (KMESF) of 14. With `COc1cc([N+](=O)[O-])ccc1NC(=O)CN1CCCC1` the fluorescence (KMESF) was 10. `COc1cc(-c2cc(C(=O)OCC(=O)Nc3ccc4c(c3)OCO4)c3ccccc3n2)cc(OC)c1OC` showed a fluorescence (KMESF) of 4. In the case of `COc1cccc(OC)c1C(=O)NC(=S)NCc1ccco1`, the fluorescence (KMESF) is reported as 10. `COc1ccc(CN2C(=O)CC(Cc3ccc(C)cc3)C2=O)cc1OC` (stereo not given) showed a fluorescence (KMESF) of 10. `Cc1cc(=O)[nH]c(SCc2cccc(F)c2)n1` gave a fluorescence (KMESF) of 31. With `S=c1[nH]ccn1-c1ccc(Cl)cc1` the fluorescence (KMESF) was 11. Molecule `COc1ccccc1OCCC(=O)OCC(=O)NCc1ccccc1` has a fluorescence (KMESF) of 16. `O=C(CN1CCN(c2ccc(Cl)cc2)CC1)NCc1cccs1` gave a fluorescence (KMESF) of 18. `COc1ccc(S(=O)(=O)N2CN(CCc3ccc(OC)c(OC)c3)c3nc4ccccc4nc32)cc1` gave a fluorescence (KMESF) of 15. In the case of `COc1cccc(NC(=O)COC(=O)CCOc2ccccc2OC)c1`, the fluorescence (KMESF) is reported as 10. In the case of `O=C(Nc1cc(Cl)cc(Cl)c1)C(NCCCO)c1ccccc1` (stereo not given), the fluorescence (KMESF) is reported as 18. For `O=C(CC12CC3CC(CC(C3)C1)C2)NCc1ccco1`, the fluorescence (KMESF) was 15. `CSCC(=O)N1CCCC(C(=O)c2cc(F)ccc2F)C1` (stereo not given) gave a fluorescence (KMESF) of 11. In the case of `Cc1ccc(-n2cc3ccc([N+](=O)[O-])cc3n2)cc1`, the fluorescence (KMESF) is reported as 104 (active). Molecule `O=C(/C=C\c1ccc2c(c1)OCO2)NC1(C(=O)Nc2ccc3c(c2)OCCO3)CCCCC1` has a fluorescence (KMESF) of 7. For `CCCCN1C(=S)NC[C@@H]1C(C)CC` (stereo not given in full), the fluorescence (KMESF) was 20. `O=C(CSc1nnnn1-c1ccc(O)cc1)N1N=C(c2ccc3ccccc3c2)CC1c1ccccc1` (stereo not given) gave a fluorescence (KMESF) of 16. For `CCOC(=O)Cc1csc(NC(NC(=O)OCC)(C(F)(F)F)C(F)(F)F)n1`, the fluorescence (KMESF) was 269 (active). `OCCC#Cc1ccc(CN2CCN(Cc3ccsc3)C(CCO)C2)cc1` (stereo not given) showed a fluorescence (KMESF) of 10. With `CCCCN(C)CCNC(=O)CSCc1ccc(C)cc1` the fluorescence (KMESF) was 25. Molecule `Cc1nc2ccccc2nc(=O)c1NNc1ccc([N+](=O)[O-])cc1` has a fluorescence (KMESF) of 20. In the case of `CCOC(=O)CNc1nc(Cl)nc(Nc2ccccc2)n1`, the fluorescence (KMESF) is reported as 10. In the case of `Cc1cccc(C(=O)OCC(=O)Nc2sc3c(c2C#N)CCC3)c1`, the fluorescence (KMESF) is reported as 5. With `Cc1ccc(CCC(=O)Nc2ncc(Cc3cc(Cl)ccc3Cl)s2)o1` the fluorescence (KMESF) was 7. `CCC1C=C(c2ccccc2)C=CN=C1N(CC)CC` (stereo not given) showed a fluorescence (KMESF) of 5. With `Cc1ccnc2nc(C(=O)Nc3nnc(-c4ccccc4)o3)nn12` the fluorescence (KMESF) was 14. For `CNC(=O)CSc1nnnn1-c1ccc(C)cc1C`, the fluorescence (KMESF) was 23. Work on `CCOC(=O)CNC(=O)CSc1nnnn1-c1cc(C)ccc1C` yielded a fluorescence (KMESF) of 33. With `C#CCCCc1nc2ccccc2c(=O)n1N` the fluorescence (KMESF) was 11. For `COC(=O)C1NN=C(C(=O)c2ccc(Br)cc2)C1c1cccc(Br)c1` (stereo not given), the fluorescence (KMESF) was 10. For `COC(=O)C1=C(C)N(C)C(C)=C(C(=O)OC)C1c1cccc(Br)c1`, the fluorescence (KMESF) was 266 (active). `COc1ccc(CCNC(=O)CCn2c(=O)c3ccccc3n(CC(=O)NCC3CCCO3)c2=O)cc1OC` (stereo not given) showed a fluorescence (KMESF) of 70. For `CCCCC(O)(CCCC)C(=O)NN(C(=O)CCl)c1ccccc1`, the fluorescence (KMESF) was 9. Work on `CNc1nc2c(C)cccn2c(=O)c1C=Nc1ccc(OC)cc1` yielded a fluorescence (KMESF) of 19. Work on `COc1cccc(Cn2cnc3c([N+](=O)[O-])c(C)c(C)cc32)c1` yielded a fluorescence (KMESF) of 19. For `CC(C)(C)c1ccc(NC(=O)COC(=O)CCc2nc3ccccc3c(=O)[nH]2)cc1`, the fluorescence (KMESF) was 11. For `Cc1cccc(Oc2c([N+](=O)[O-])c(=O)n(C)c3ccccc23)c1`, the fluorescence (KMESF) was 55. `O=C(NCc1cccnc1)c1nc(-c2cccs2)no1` gave a fluorescence (KMESF) of 15. Molecule `O=C(COC(=O)C1CCCCC1)Nc1ccc([N+](=O)[O-])cc1` has a fluorescence (KMESF) of 25. For `COCCSc1nnc(NC(=O)c2cc(OC)c(OC)cc2[N+](=O)[O-])s1`, the fluorescence (KMESF) was 21. In the case of `CC1(C)CC(=O)C(N=Nc2ccc(S(=O)(=O)N3CCCCCC3)cc2)=C(O)C1`, the fluorescence (KMESF) is reported as 11. `O=C(CC1Nc2ccccc2NC1=O)Nc1ccccc1NC(=O)CC1Nc2ccccc2NC1=O` (stereo not given) gave a fluorescence (KMESF) of 13. In the case of `Cc1ccc(C)c(-n2nnnc2SCC(=O)c2c(N)n(C)c(=O)n(C)c2=O)c1`, the fluorescence (KMESF) is reported as 179 (active). For `O=C(Cc1ccc(-c2ccccc2)cc1)NC(c1ccccc1)c1ccccc1`, the fluorescence (KMESF) was 10. Work on `COCC(C)NC(=O)CSc1nc2nn(-c3ccccc3)c(=O)c-2c2n1CCCCC2` (stereo not given) yielded a fluorescence (KMESF) of 25. `Cc1ccccc1CC1(CO)CCCN(Cc2ccc3c(c2)OCCO3)C1` (stereo not given) gave a fluorescence (KMESF) of 18. For `CCOc1cc(C(=O)OCC(=O)Nc2cccc(C)c2)ccc1OCC(=O)N1CCOCC1`, the fluorescence (KMESF) was 16. `Cc1ccc(C(C(=O)NCc2ccco2)N(CC2CCCO2)C(=O)Cn2nnc3ccccc32)cc1` (stereo not given) showed a fluorescence (KMESF) of 37. `Cc1c(Cl)cccc1NC(=O)CC1SC(=NCC2CCCO2)NC1=O` (stereo not given) showed a fluorescence (KMESF) of 20. Work on `CCOC(=O)C1=C(C)NC(=O)NC1c1ccccc1` (stereo not given) yielded a fluorescence (KMESF) of 17. In the case of `COc1cc(NC(=O)c2ccccc2NS(=O)(=O)c2ccc(Cl)s2)cc(OC)c1`, the fluorescence (KMESF) is reported as 9. Work on `CCN(Cc1ccccc1)S(=O)(=O)c1cc(C(=O)O)ccc1OC` yielded a fluorescence (KMESF) of 14. `Cn1nccc1CNC(=O)c1ccnn1C` showed a fluorescence (KMESF) of 9. In the case of `COc1ccc(/C=C2/SC(=O)N(CCCCCC(=O)Nc3ccccc3C(=O)O)C2=S)cc1`, the fluorescence (KMESF) is reported as 9. `Cc1ccccc1-n1nnnc1SCCCC(=O)c1ccc(F)cc1` showed a fluorescence (KMESF) of 11. Work on `Cc1ccc(C)c(-n2ccnc2SCC(N)=O)c1` yielded a fluorescence (KMESF) of 20. For `CCOC(=O)CSc1nc2c(sc(=S)n2CCc2ccccc2)c(=O)n1Cc1ccco1`, the fluorescence (KMESF) was 11. `CCS(=O)(=O)c1ccc(C(=O)NC)c(Cl)c1Cl` gave a fluorescence (KMESF) of 12. `COc1ccccc1-c1noc(CSc2nc(C)cc(=O)[nH]2)n1` gave a fluorescence (KMESF) of 20. Work on `CCOc1ccc(Br)cc1S(=O)(=O)N1CCC(C(=O)O)CC1` yielded a fluorescence (KMESF) of 10.
